Records with an inconclusive call do not appear. Active and inactive are the calls of the source. How the source made its calls: active means hit-call score of the fitted dose curve at least 0.9, where 1 is the maximum; inconclusive means response in the unintended direction; inactive means score below 0.9.
Molecular target: human RAR-related Orphan Receptor gamma (RORg), RORC (gene 6097) (UniProt P51449)
Assay: ATG_RORg_TRANS: Attagene TRANS-FACTORIAL HepG2 Assay for human RAR-related Orphan Receptor gamma (RORg) (AID 2283011)
Protocol: ATG_TRANS is a cell-based, multiplexed-readout assay that uses HepG2, a human liver cell line, with measurements taken at 24 hours after chemical dosing in a 24-well plate.ATG_RORg_TRANS is one of 30 assay component(s) measured or calculated from the ATG_TRANS assay. It is designed to make measurements of mRNA induction, a form of inducible reporter, as detected with fluorescence intensity signals by Reverse transcription polymerase chain reaction (RT-PCR) and Capillary electrophoresis technology.Data from the assay component ATG_RORg_TRANS was analyzed into 1 assay endpoint. This assay endpoint, ATG_RORg_TRANS, was analyzed in the positive analysis fitting direction relative to DMSO as the negative control and baseline of activity. Using a type of inducible reporter, measures of mRNA for gain-of-signal activity can be used to understand the reporter gene at the transcription factor-level as they relate to the gene RORC. Furthermore, this assay endpoint can be referred to as a primary readout, because this assay has produced multiple assay endpoints where this one serves a reporter gene function. To generalize the intended target to other relatable targets, this assay endpoint is annotated to the nuclear receptor intended target family, where the subfamily is orphan.
Human liver HepG2 cells are transiently transfected with multiple reporter transcription units (MRTUs) in 6-well plates using FuGene 6 reagent (Roche; 3 ml FuGene/1 mg DNA). The MRTU constructs are regulated by a cis-regulating element (promoter). […] A major difference between the CIS and TRANS system is that in CIS activities of endogenous TFs are measured, whereas the TRANS assay evaluates changes in activities of exogenous, chimeric NR-Gal4 proteins. […] At the end of 24 hour incubation, total RNA was isolated using TriZol reagent (Invitrogen). The isolated RNA is then reverse-transcribed using oligo(dT) primer and Mo-MLV reverse transcriptase (Invitrogen) with DNAse I (Ambion) treatment for 30 min. The one-tenth of the produced cDNA was amplified by PCR using Taq DNA polymerase (Invitrogen) and two reporter sequence-specific primers. The PCR products were fluorescently labeled by primer extension with 6-arboxyfluorescein (6-FAM) 5'-labeled reporter sequence-specific primer (2 min at 95 C, 20 s at 68 C and 10 min at 72 C) and these products were digested with 5U of HpaI (New England Biolabs) for 2h at 37 C. The fragments were purified using Qiaquick PCR columns (Qiagen), analyzed on an ABI 3130xL genetic analyzer (Applied Biosystems) with peak positions identified by using a set of X-rhodamine (ROX)-labeled MapMarker1000 molecular weight standards (BioVentures). The raw capillary electrophoresis data was processed using Attagraph software (Attagene).

Sequence of human RAR-related Orphan Receptor gamma (RORg), RORC (gene 6097) (P51449 whole entry, looked up): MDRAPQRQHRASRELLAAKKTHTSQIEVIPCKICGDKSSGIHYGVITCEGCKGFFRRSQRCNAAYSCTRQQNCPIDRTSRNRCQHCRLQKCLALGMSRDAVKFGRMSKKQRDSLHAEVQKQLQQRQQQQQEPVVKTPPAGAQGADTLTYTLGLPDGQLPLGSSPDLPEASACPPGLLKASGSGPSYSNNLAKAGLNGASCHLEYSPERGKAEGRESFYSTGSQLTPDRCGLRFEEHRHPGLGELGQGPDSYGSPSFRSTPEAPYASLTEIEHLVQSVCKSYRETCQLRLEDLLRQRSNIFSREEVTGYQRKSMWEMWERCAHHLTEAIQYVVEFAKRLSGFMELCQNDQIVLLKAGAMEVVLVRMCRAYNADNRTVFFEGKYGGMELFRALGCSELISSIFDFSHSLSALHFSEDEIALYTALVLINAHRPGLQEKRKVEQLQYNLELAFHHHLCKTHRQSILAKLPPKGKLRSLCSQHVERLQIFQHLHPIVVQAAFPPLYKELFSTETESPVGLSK

Compound	outcome
CCCCC[C@H](O)CC(=O)CCc1ccc(O)c(OC)c1	inactive
CC(C)(C)c1ccc(O)c(C(C)(C)C)c1	inactive
OC1CCCCC1	inactive
O=C(OCCOCCOC(=O)c1ccccc1)c1ccccc1	inactive
FC(F)(I)C(F)(F)C(F)(F)C(F)(F)C(F)(F)C(F)(F)I	inactive
Cc1ccc(S(=O)(=O)O)c(C)c1	inactive
CC[C@H](C)[C@@H](C(=O)O)n1sc2ccccc2c1=O	inactive
CCc1ccc(CCOc2ccc(CC3SC(=O)NC3=O)cc2)nc1 (stereo not given)	inactive
CCCCCCCCOC(=O)CCCCCCCCC(=O)OCCCCCCCC	inactive
CCCCCCCCCCCCc1ccccc1S(=O)(=O)O	inactive
CC(O)CO (stereo not given)	inactive
COc1ccc([N+](=O)[O-])cc1N	inactive
O=C(O)c1ccccc1C(c1ccc(O)cc1)c1ccc(O)cc1	inactive
C=C(C)C(=O)OCCC(F)(F)C(F)(F)C(F)(F)C(F)(F)C(F)(F)C(F)(F)F	inactive
CCOC(=O)CC(O)(CC(=O)OCC)C(=O)OCC	inactive
N#C[C@@H]1CC(F)(F)CN1C(=O)CNC1CC2CCC(C1)N2c1ncccn1 (stereo not given in full)	inactive
Cc1oc(-c2ccccc2)nc1CCOc1ccc(C[C@H](Nc2ccccc2C(=O)c2ccccc2)C(=O)O)cc1	inactive
Oc1cccc(O)c1	inactive

Compound	outcome
COc1cc(CCC(=O)CC(=O)CCc2ccc(O)c(OC)c2)ccc1O	inactive
O=c1c(-c2ccc(O)cc2)coc2cc(O)ccc12	inactive
CCCCC(CC)COC(=O)CCCCC(=O)OCc1ccccc1 (stereo not given)	inactive
CN(C)C=O	inactive
CN1CCC[C@H]1c1cccnc1	inactive
Cc1cc(C)c(O)c(C)c1	inactive
CC(=O)CC(C)(C)O	inactive
CCCCCCCCCCCCCC[N+](C)(C)C	inactive
OCCC(F)(F)C(F)(F)C(F)(F)C(F)(F)C(F)(F)C(F)(F)C(F)(F)C(F)(F)F	inactive
O=C(O)Cc1cc(I)c(Oc2cc(I)c(O)c(I)c2)c(I)c1	inactive
NC(=O)N1C(=O)C(C(=O)c2cc(Cl)cs2)c2cc(F)c(Cl)cc21 (stereo not given)	inactive
CC(C)(C)c1cc(C(C)(C)C)c(O)c(C(C)(C)C)c1	inactive
CCCOc1sc(C(=O)N2CCC(c3cc(CN)ccc3F)CC2)c(C)c1Br	inactive
OCCC(F)(F)C(F)(F)C(F)(F)C(F)(F)C(F)(F)C(F)(F)F	inactive
C[C@@H]1C[C@H]2[C@@H]3CCC4=CC(=O)C=C[C@]4(C)[C@@]3(F)[C@@H](O)C[C@]2(C)[C@@]1(O)C(=O)COP(=O)(O)O	inactive
O=C1OC2(c3ccccc31)c1cc(Br)c(O)c(Br)c1Oc1c2cc(Br)c(O)c1Br	inactive
c1ccc2cc3c(ccc4ccccc43)cc2c1	inactive

From PubChem BioAssay (EPA / NIEHS)
